hgDAF12 agonist – H. glycines DAF-12 receptor agonists, primary screen, cell-based, luminescence, HEK293, GAL4 fusion, UAS-luciferase | Nuclear hormone receptor DAF-12 (Heterodera glycines), GAL4 fusion | HEK293 GAL4-hgDAF12 UAS-luciferase reporter, agonist luminescence; normalized to butyrate control | activation, % at 6.8 µM | 1.8% of 370,000 active | AID 687014, 2013;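 active means activation above a cutoff set at the mean of all screened compounds plus 3 SD, cut at about 10% in these data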;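 further: 0% = DMSO wells and 100% = sodium butyrate wells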
DAX1 inh – DAX1 (NR0B1) inhibitors on StAR promoter, primary screen, cell-based, luminescence, SF-1 (NR5A1), full-length DAX-1. HEK293T StAR-luciferase reporter, SF-1/DAX-1 repression relief. inhibition, % at 6.8 µM. 1.1% of 370,000 active. AID 652010, 2013;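 active means inhibition above the mean over all tested compounds plus 3 SD, cut at about 3.6% in these data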;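 further: 0% = DAX-1 cells with DMSO and 100% = cells lacking DAX-1 with DMSO; higher inhibition means more luminescence from relief of DAX-1 repression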
esBAF inh – Bmi1 luciferase reporter increase in mESCs, primary screen, esBAF inhibitor project, mouse ES cells, Bmi1 luciferase knock-in, single point; reporter increase, % at 12.5 µM; 2% of 350,000 active; 24 h; 100% = twice the neutral-well signal; in the data active means activation above about 40%; inconclusive means no clear call, values can overlap the other calls;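 further: 0% = median of the plate's neutral control wells and 100% = double that signal; a rise in the Bmi1 reporter signal indicates esBAF inhibition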
ssDAF12 agonist – S. stercoralis DAF-12 nuclear receptor activators, primary screen, cell-based, luminescence, HEK293, GRIP1 co-expression, lit1-tk-luc. Nuclear hormone receptor DAF-12 (Strongyloides stercoralis). HEK293 ssDAF-12/GRIP1 lit1-tk-luc reporter; % of 3 µM dafachronic acid response. activation, % at 6.8 µM. 1% of 370,000 active;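 active means activation above the mean over all tested compounds plus 3 SD, cut at about 0.9% in these data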;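 further: 0% = DMSO-only wells and 100% = 3 µM delta7-dafachronic acid wells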
Wnt act – Wnt/beta-catenin pathway activators, primary screen, cell-based, plate reader, single point; 1.2% of 300,000 active; Wnt/beta-catenin reporter cell assay, activator; activation, % at 9.35 µM; AID 743398, 2014; in the data active means activation above about 30%, passing the limit was not always enough; inconclusive means no clear call, values can overlap the other calls;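 further: 0% = neutral control wells and 100% = positive control wells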
hcDAF12 agonist – H. contortus DAF-12 nuclear receptor activators, primary screen, cell-based, luminescence, HEK293, lit1-tk-luc reporter | activation, % at 6.8 µM | AID 652067, 2013 | 1.4% of 370,000 active | HEK293 hcDAF-12 lit1-tk-luc reporter; 0% DMSO, 100% Δ7-dafachronic acid;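 active means activation above the mean of all tested compounds plus 3 SD, cut at about 5.5% in these data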;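 further: 100% = response to 3 µM Δ7-dafachronic acid high control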
DAX1 conf – DAX1 (NR0B1) inhibitors relieving SF-1 repression, confirmation, cell-based, luminescence, HEK293T, full-length DAX-1, SF-1 activated StAR promoter; HEK293T StAR-promoter luciferase reporter, SF-1/DAX-1 repression; shares compounds with DAX1 inh; AID 652134, 2013; 87% of 2,400 active; inhibition, % at 6.8 µM;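 active means inhibition above the average of every tested compound plus 3 SD, cut at about 3.8% in these data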;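 further: 0% = DAX-1 cells with DMSO and 100% = no DAX-1 control cells with DMSO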
Target sequence (P51843 whole entry, looked up): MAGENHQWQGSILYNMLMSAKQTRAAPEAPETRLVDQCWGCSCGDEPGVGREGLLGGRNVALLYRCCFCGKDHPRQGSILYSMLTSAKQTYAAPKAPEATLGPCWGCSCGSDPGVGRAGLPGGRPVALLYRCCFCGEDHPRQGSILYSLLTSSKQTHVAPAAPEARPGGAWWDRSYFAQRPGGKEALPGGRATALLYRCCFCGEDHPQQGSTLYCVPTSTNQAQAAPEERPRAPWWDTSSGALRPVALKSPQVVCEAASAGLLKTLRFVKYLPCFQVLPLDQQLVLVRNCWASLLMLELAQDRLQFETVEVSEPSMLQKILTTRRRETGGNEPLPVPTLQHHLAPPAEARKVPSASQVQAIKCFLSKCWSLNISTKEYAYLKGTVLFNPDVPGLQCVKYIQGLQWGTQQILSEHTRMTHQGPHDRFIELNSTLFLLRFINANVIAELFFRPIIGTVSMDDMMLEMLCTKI
SF1 mutant ctr – StAR reporter signal changes without DAX1, counter-screen for DAX1 inhibitor project, cell-based, luminescence, AF-2 mutant SF-1, transactivation; shares compounds with DAX1 inh; HEK293 StAR-luciferase, SF-1 AF2 mutant; inhibition, % at 6.8 µM; 78% of 2,400 active; AID 652136, 2013;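 active means inhibition above the mean of all tested compounds plus 3 SD, cut at about 3% in these data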;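 further: 0% = DAX-1 transfected cells with DMSO and 100% = cells without DAX-1 with DMSO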
Numbers without * were called inactive; u = inconclusive; x = not tested or not shown. Hits are enriched below; roughly 4.2% of the tested compounds scored in any of these assays.

SMILES	hgDAF12 agonist	DAX1 inh	esBAF inh	ssDAF12 agonist	Wnt act	hcDAF12 agonist	DAX1 conf	SF1 mutant ctr
O=C(Nc1ccc(NC(=O)c2ccco2)c(Cl)c1)c1ccccc1	6	2	x	-1	7	1	x	x
Cc1ccc2nc(-c3ccc(F)cc3)c(Cc3cccc(F)c3)n2c1	11*	4.8*	x	0	6	4	4.1*	4.6*
Cc1ccc(S(=O)(=O)Nc2cccc(-c3ccc(N4CCCCCC4)nn3)c2)cc1	6	4.9*	67*	-1	20	1	7.5*	4.2*
CC1=C(C(=O)Nc2ccc(CC(=O)NCc3ccc(OC(C)C)cc3)cc2)SCCO1	8	15*	46*	1.0*	-7	5.9*	23*	-3
CN1C(=O)c2cc(NC(=O)C3CCOCC3)ccc2OC[C@@H]2O[C@@H](CC(=O)O)CC[C@@H]21	x	x	0	x	x	x	x	x
Cc1ccc(-n2ncc3c(N4CCCC(C)C4)ncnc32)c(C)c1 (configuration not stated)	11*	4.8*	5	0	24	2	7.2*	5.5*
CC(C)C(OC(=O)C1=Cc2ccccc2OC1)C(=O)NCC1CCCO1 (configuration not stated)	15*	5.0*	-13	0	36*	4	2	5.2*
Cc1cccc2c(N=NC(=O)C(C)n3cnc4ccccc4c3=O)c(O)[nH]c12 (configuration not stated)	-1	0	x	-1	-2	0	x	x
Cc1ccc(OCCN2CCN(C)CC2)c([N+](=O)[O-])c1	5	0	x	-1	1	0	x	x
O=C(NCC[C@@H]1CC[C@H](NC(=O)C2CCCCC2)[C@H](CO)O1)c1cnccn1	x	x	4	x	x	x	x	x
CO[C@H]1CN(C)C(=O)c2cc(NC(=O)Nc3ccc(F)cc3)ccc2OC[C@@H](C)NC[C@@H]1C	x	x	-2	x	x	x	x	x
COc1ccc(-c2oc3c(c2C#CC2(O)CCCCC2)C(OC)CCC3)cc1 (configuration not stated)	3	5.6*	x	-1	-1	-2	-1	-1
CSc1nnc(NC(=O)c2ccc3c(c2)OCO3)s1	11*	13*	-74	0	11	6.0*	3	-1
C[C@H](CO)N1C[C@H](C)[C@@H](CN(C)Cc2ccc3c(c2)OCO3)Oc2ccc(NC(=O)CCC(F)(F)F)cc2CC1=O	x	x	2	x	x	x	x	x
O=C(O)c1cc(N/N=C/c2ccc3c(c2)OCO3)ccc1Cl	10	6.7*	x	-1	10	6.0*	6.3*	3.1*
O=C(NNC(=S)NC(=O)c1cccnc1)c1ccccc1	0	0	9	-1	1	-1	x	x
Nc1nc2c(C(=O)N3CCCC3)nnn2c2ccccc12	11*	4.7*	x	-1	24	3	9.2*	4.8*
O=C(Nc1ccccc1Cl)NC1CCCCCCC1	6	5.2*	59*	-1	16	1	3.8*	2
Cc1ccc(S(=O)(=O)N(C)C[C@H]2OCCCC[C@@H](C)Oc3ccc(NS(=O)(=O)c4ccc(Cl)cc4)cc3C(=O)N([C@@H](C)CO)C[C@@H]2C)cc1	x	x	10	x	x	x	x	x
c1ccc(-n2ncc3c(NC4CCCCCC4)ncnc32)cc1	11*	5.7*	55*	-1	24	0	10*	5.7*
CCC(C)NC(=O)COCc1cc(-c2ccc3c(c2)OCO3)on1 (configuration not stated)	1	1	6	0	0	1	x	x
COc1cccc(-c2nc3ccc(C(=O)N4CCCC(O)C4)cc3o2)c1 (configuration not stated)	9	5.3*	x	0	25	2	7.4*	7.4*
C/C(=N/NC(=O)c1ccccc1)C(=O)O	-1	1	5	-1	0	1	x	x
Cc1ccnc(NC(=O)c2ccc3c(c2)NC(=O)C(C)S3)c1 (configuration not stated)	6	11*	-45	0	u	4	9.2*	3.9*
O=C(OCC(=O)N1CCN(c2ccccc2)CC1)c1ccccc1OC(F)F	0	5.0*	1	-1	1	-1	-2	-1
SMILES	hgDAF12 agonist	DAX1 inh	esBAF inh	ssDAF12 agonist	Wnt act	hcDAF12 agonist	DAX1 conf	SF1 mutant ctr
CCCNC(=O)C[C@H]1CC[C@@H]2[C@H](COc3ccc(NS(=O)(=O)CC)cc3C(=O)N2C)O1	x	x	-6	x	x	x	x	x
Cc1cccc(OCCn2c(=O)n(C)c3ccccc32)c1	13*	5.8*	78*	-1	u	3	7.2*	4.3*
CCOc1ccc2nc(NC(=O)Cn3c(C)csc3=O)sc2c1	1	3	x	-1	5	0	x	x
C[C@H](CO)N1C[C@H](C)[C@H](CN(C)C)Oc2ncc(-c3cccc(F)c3)cc2C1=O	x	x	-5	x	x	x	x	x
CCc1cc(C(=O)c2ccccc2OC)c(N)s1	1	1	-6	-1	x	0	x	x
N/C(=N\OC(=O)CCCOc1ccc(Cl)cc1Cl)c1ccncc1	-3	0	4	-2	-1	-2	x	x
O=C(/C=C/c1cccs1)Nc1ccc(N2CCOCC2)c(S(=O)(=O)Nc2ccccc2Cl)c1	-1	-1	x	-3	9	-4	x	x
O=C(Cn1nnc(-c2ccc3c(c2)OCO3)n1)Nc1ccccc1C(=O)O	3	4.9*	x	-1	6	1	2	3.1*
O=C(N[C@H]1CC[C@H](CCn2cc(C3(O)CCCC3)nn2)O[C@H]1CO)C1CCC1	x	x	8	x	x	x	x	x
CC(C)c1ccc(/C=C2\SC(=O)N(CC(=O)NCCCn3ccnc3)C2=O)cc1	11*	6.8*	37	0	21	3	6.2*	6.5*
CCCOc1ccc(C(=O)Nc2ccc3c(c2)OCO3)cc1	7	10*	20	0	43*	2	9.6*	4.9*
